Results taken from PubChem BioAssay (NCATS).
Records with an inconclusive call do not appear. A call without a number means that no potency is given here. Active and inactive are the calls of the source. The call rests on the fitted dose curve; in most records, active means well fitted cell-killing curve with a large enough effect; inconclusive means small, poorly fitted or top-dose-only effect; inactive means flat fitted curve, though single readings scatter.
Potency means the concentration at half of the fitted maximal effect.

Assay: qHTS of pediatric cancer cell lines to identify multiple opportunities for drug repurposing: Primary screen for DAOY cells (AID 1347090); further: nearly all actives have a fitted effect of over 55% in size
Details: DAOY medulloblastoma viability, CellTiter-Glo luminescence, 48 h; series mostly up to 46 µM
Text: Drug repurposing or repositioning has been offered as a strategy for drug development in oncology programs. This approach has special potential for childhood cancers and other rare or orphan diseases, where the expected return on new drug development has been a disincentive to pharmaceuticals.
In this project we exploit the poly-pharmacology of drugs to discover new indications via phenotypic screening of a panel of 19 well-characterized cell lines derived from solid tumors seen in children and adolescents. The goal is to identify approved drugs with previously unrecognized anticancer properties that has the potential to reveal new mechanisms and biological processes involved in carcinogenesis or drug resistance. We employed a titration-based paradigm (quantitative high-throughput screening or qHTS), where all compounds were tested at multiple concentrations for their effect on cell viability. Concentration-response curves (CRCs) were derived directly from the primary screen, and both potency and efficacy values were used to identify compounds with robust bioactivity profiles. We screened the NIH Chemical Genomics Center (NCGC) Pharmaceutical Collection (NPC) and Mechanism Interrogation Plate (MIPE) small molecule collections of approved and investigational compounds against these cell lines; and measured metabolically active cells after 48 hours of compound treatment as a proxy for cell viability.
Assay Submitter: Nathalia J. Martinez, National Center for Advancing Translational Sciences, National Institutes of Health, Rockville, MD, USA; email: natalia.martinez@nih.gov
[1] Shen, M et al. Quantitative high-throughput phenotypic screening of pediatric cancer cell lines identifies multiple opportunities for drug repurposing. Oncotarget 2017 Dec 19;9(4):4758-4772. PMID 29435139.
The cells were obtained from University of North Carolina (UNC), Pediatric Preclinical Testing Program (PPT), and Coriell Institute (CI).
qHTS cell viability assay:
Cells were assayed in growth media at a density of 500-1,000 cells/well. Five microliters of cells were dispensed into 1,536-well, white, solid-bottom, TC-treated plates (Greiner Bio One) using a multidrop dispenser and incubated at 37 degrees C, 5% CO2, under a humidified atmosphere for 5 hours. Twenty-three nanoliters of compounds and controls (neutral control DMSO or positive control bortezomib at final concentration of 2.3 µM) were subsequently transferred by Kalypsys pintool. For primary screens, the MIPE collection was tested at 11-point dilutions (final concentrations range from 0.78 nM to 46 µM) and the NPC collection at 8-point dilutions (final concentrations range from 0.59 nM to 46 µM). Compounds tested in follow-up screens were assayed at 11-point dilutions. Cells were incubated for 48 hours, followed by addition of 3 uL of CellTiter-Glo (Promega). After a 15 min incubation at room temperature, samples were analyzed for luminescence intensity using a ViewLux High-throughput CCD imager equipped with clear filters.
In the case of COc1ccc(-c2ccc3ncc4c(c3c2)n(-c2ccc(N3CCNCC3)c(C(F)(F)F)c2)c(=O)n4C)cn1, the Potency is reported as 0.59 µM (active). For C[C@H](CCC(=O)O)[C@H]1CC[C@H]2[C@H]3[C@@H](CC[C@]12C)[C@@]1(C)CC[C@@H](O)C[C@H]1C[C@@H]3O, the Potency was “inactive”. For COc1nc(C)cnc1NS(=O)(=O)c1cccnc1-c1ccc(-c2nnco2)cc1, the Potency was “inactive”. With COc1ccc(C=CC(=O)Nc2ccccc2C(=O)O)cc1OC the Potency was “inactive”. In the case of CON(C)C(=O)N1N=C(c2cc(F)ccc2F)S[C@]1(CCCN)c1ccccc1, the Potency is reported as 0.0015 µM (active). For Cc1[nH]c(C=C2C(=O)Nc3ccc(S(=O)(=O)N(C)c4cccc(Cl)c4)cc32)c(C)c1C(=O)N1CCN(C)CC1, the Potency was 23.5 µM (active). With O=C(CCCN1CCN(c2ccc(F)cc2)CC1)NC1c2ccccc2CSc2ccccc21 (stereo not given) the Potency was 14.8 µM (active). For CN1CCN(c2ncc(-c3cc(Cl)cc(Cl)c3Cl)c(N)n2)CC1, the Potency was “inactive”. For CNC1[C@H](O)C(O[C@@H]2C(O)C(O[C@H]3O[C@H]([C@@H](C)NC)CC[C@H]3N)[C@@H](N)C[C@H]2N)OC[C@]1(C)O (stereo not given in full), the Potency was “inactive”. With COc1ccc(-c2oc3c(CC=C(C)C)c(O)cc(O)c3c(=O)c2O)cc1 the Potency was 23.5 µM (active). For Cc1cnc(Nc2cccc(CN3CCOCC3)c2)nc1Nc1cccc(S(=O)(=O)NC(C)(C)C)c1, the Potency was 14.8 µM (active). For OC[C@H]1O[C@@H](O[C@H]2[C@@H](O)[C@@](O)(CO)O[C@@H]2CO)[C@H](O)[C@@H](O)[C@@H]1O, the Potency was “inactive”. With COc1cc(CNC(=O)CCCCC=CC(C)C)ccc1O the Potency was “inactive”. With Nc1nc(Cl)nc2c1ncn2[C@@H]1O[C@H](CO)[C@@H](O)[C@H]1F the Potency was 0.0372 µM (active). For C[C@@H](O)[C@H]1C(=O)N2C(C(=O)OCOC(=O)C(C)(C)C)=C(SC3CN(C4=NCCS4)C3)[C@H](C)[C@H]12, the Potency was “inactive”. With NC(=O)c1ccc(N(C(N)=O)c2c(F)cccc2F)nc1-c1ccc(F)cc1F the Potency was 14.8 µM (active). With CN1CCC(COc2cnc(-c3cccc(Cn4nc(-c5cccc(C#N)c5)ccc4=O)c3)nc2)CC1 the Potency was 23.5 µM (active). With CN(C)CCN(Cc1ccc(Cl)cc1)c1ccccn1 the Potency was 29.6 µM (active). With C=CC[N+]1([C@H]2C[C@H]3[C@@H]4CC[C@H]5C[C@H](O)[C@@H](N6CCOCC6)C[C@]5(C)[C@@H]4CC[C@]3(C)[C@H]2OC(C)=O)CCCC1 the Potency was “inactive”. For O=C1C(CCC(O)c2ccc(F)cc2)C(c2ccc(O)cc2)N1c1ccc(F)cc1 (stereo not given), the Potency was “inactive”. For C=C[C@@H]1CN2CCC1C[C@@H]2C(O)c1ccnc2ccc(OC)cc12 (stereo not given in full), the Potency was “inactive”. With CCC(c1ccc(O)cc1)C(CC)c1ccc(O)cc1 (stereo not given) the Potency was 0.59 µM (active). In the case of Cc1ccc(NC(=O)c2cccc(N(C)C)c2)cc1NC(=O)c1ccc(O)cc1, the Potency is reported as “inactive”. For CO[C@H]1/C=C\O[C@@]2(C)Oc3c(C)c(O)c4c(O)c(c5c(nc6cc(C)ccn65)c4c3C2=O)NC(=O)C(C)=CC=C[C@H](C)[C@H](O)[C@@H](C)[C@@H](O)[C@@H](C)[C@H](OC(C)=O)[C@H]1C, the Potency was “inactive”. With Cn1c(=O)c(-c2c(Cl)cccc2Cl)cc2cnc(Nc3cccc(C(=O)O)c3)nc21 the Potency was 0.372 µM (active). In the case of CN1c2ccccc2C(=O)N2CCc3c([nH]c4ccccc34)C21 (stereo not given), the Potency is reported as “inactive”. With CC=C1C2C=C(C)CC1(N)c1ccc(=O)[nH]c1C2 (stereo not given) the Potency was “inactive”. For CNc1nc(Nc2ccc(C(=O)N3CCOCC3)cc2OC)ncc1Cl, the Potency was “inactive”. For CN[C@H]1[C@@H](O[C@@H]2[C@H](O[C@@H]3[C@@H](O)[C@@H](O)[C@@H](N=C(N)N)[C@@H](O)[C@@H]3N=C(N)N)O[C@H](C)[C@@]2(O)C=O)O[C@@H](CO)[C@@H](O)[C@H]1O, the activity change, negative = cytotoxic was 1.78% [at 9.22 µM] (inactive). For Cc1cc(OCCCS(C)(=O)=O)cc(C)c1-c1cccc(COc2ccc3c(c2)OC[C@H]3CC(=O)O)c1, the Potency was 18.7 µM (active). In the case of Cc1nc2c([nH]1)CCN(C(=O)c1ccc(NC(=O)c3ccccc3-c3ccccc3)cc1)c1ccccc1-2, the Potency is reported as “inactive”. For FC(F)(F)c1ccc(C=Cc2nc(COc3ccc(CCCCn4ccnn4)cc3)co2)cc1, the Potency was 0.0187 µM (active). For CC1(C)OC2CC3C4CC(F)C5=CC(=O)C=CC5(C)C4C(O)CC3(C)[C@]2(C(=O)CO)O1 (stereo not given in full), the Potency was “inactive”. For CN1CC(=O)NC1=NC(=O)Nc1cccc(Cl)c1, the Potency was “inactive”. With COc1ccc2nc3cc(Cl)ccc3c(Nc3cc(CN4CCCC4)c(O)c(CN4CCCC4)c3)c2n1 the Potency was “inactive”. For CNC(=O)c1cc(Oc2ccc(NC(=O)Nc3ccc(Cl)c(C(F)(F)F)c3)c(F)c2)ccn1, the Potency was 5.9 µM (active). In the case of CCNC(=O)[C@H]1O[C@@H](n2cnc3c(N)nc(NCCc4ccc(CCC(=O)O)cc4)nc32)[C@H](O)[C@H]1O, the Potency is reported as “inactive”. For Cc1cc(NC(=O)Nc2ccc(N(C)C)cc2)c2cc(F)cc(F)c2n1, the Potency was “inactive”. For CCCCCCOC(=O)N=C(N)c1ccc(NCc2nc3cc(C(=O)N(CCC(=O)OCC)c4ccccn4)ccc3n2C)cc1, the Potency was “inactive”. For COc1ccc(-c2nc3ccc(C4=NNC(=O)CC4C)cc3[nH]2)cc1 (stereo not given), the Potency was 21.1 µM (active).
